The full list was thinned out, with hits kept by preference.
TbREL1 inh – TbREL1 inhibition, primary screen | TbREL1 RNA ligation, FRET fluorescence | inhibition, % at 9.66 µM | 0.49% of 89,000 active;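 active = inhibition above the mean inhibition across all screened compounds plus 3 SD, cut at about 11% in these data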;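 note: 0% = plate median of test wells and 100% = NSC42067 control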
Target sequence (P86926 whole entry, looked up): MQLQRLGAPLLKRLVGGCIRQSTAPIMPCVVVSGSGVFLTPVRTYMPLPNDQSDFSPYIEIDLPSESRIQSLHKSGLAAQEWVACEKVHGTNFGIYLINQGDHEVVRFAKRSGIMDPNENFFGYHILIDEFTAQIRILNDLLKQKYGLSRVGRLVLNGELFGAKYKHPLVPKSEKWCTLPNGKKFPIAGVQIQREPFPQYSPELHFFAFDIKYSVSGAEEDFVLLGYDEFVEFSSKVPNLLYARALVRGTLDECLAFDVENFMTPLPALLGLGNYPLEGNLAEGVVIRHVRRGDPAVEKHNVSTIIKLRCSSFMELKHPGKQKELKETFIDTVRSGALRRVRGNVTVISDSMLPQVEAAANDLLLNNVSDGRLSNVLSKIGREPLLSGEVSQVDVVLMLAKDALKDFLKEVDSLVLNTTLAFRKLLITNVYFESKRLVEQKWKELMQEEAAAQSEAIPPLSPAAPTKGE
TbREL1 conf – TbREL1 inhibition, confirmation. shares compounds with TbREL1 inh. TbREL1 RNA ligation, FRET fluorescence. inhibition, % at 9.66 µM. 37% of 390 active;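 active = mean inhibition across replicates above a set limit taken from the earlier primary screen, cut at about 11% in these data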;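 note: 0% = REL1 with substrate and DMSO and 100% = REL1 plus control inhibitor NSC42067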
The depositor's hits bear a star.

SMILES | TbREL1 inh | others
CC(C)CCOc1ccc(-c2c(=O)n(OCc3ccc([N+](=O)[O-])cc3)c3ccccc3[n+]2[O-])cc1 | -2
NS(=O)(=O)c1ccc(NC(=O)CSc2nnc(-c3cccs3)o2)cc1 | 0
COC(=O)C1=C(C)N(Cc2ccc(F)cc2)C(=S)NC1c1ccc(F)cc1 (stereo not given) | -1
O=C(O)c1ccc(CSc2nnc(-c3ccncc3)n2-c2ccc(Br)cc2)cc1 | 9
Cc1c(NC(=O)C2CCCN(S(=O)(=O)c3ccc(C(C)(C)C)cc3)C2)c(=O)n(-c2ccccc2)n1C (stereo not given) | 1
Cc1cc(C)cc(NC(=O)CSc2nc3[nH]c(=O)cc(O)c3s2)c1 | -5
COc1ccccc1CCC(=O)OCC(=O)NC1CC1 | 34* | TbREL1 conf=5
CCCCC[C@@H](C)N1C[C@@H](COCc2ccccc2)Oc2cc(N3CC[C@@H](N(C)C)C3)ccc2S1(=O)=O | 14* | TbREL1 conf=4
COc1ccc(-c2cc(-c3ccccc3)nc(SCC(=O)Nc3nccs3)c2C#N)cc1 | -1
[S-]c1nnc(-c2ccc(Br)cc2)n1-c1ccccc1.[Zn+2] | 23* | TbREL1 conf=17*
O=[N+]([O-])c1ccccc1/C=C/C1Nc2cccc3cccc(c23)N1 | -2
C#CCOCCOCCOCCNc1nc(N2CCOCC2)nc(N2CCN(C(=O)[C@H](CCC(=O)O)n3cc(C(N)CO)nn3)CC2)n1 (stereo not given in full) | 16* | TbREL1 conf=5
CCOc1ccc(CCNC(=O)c2cc3sccc3n2Cc2ccccc2)cc1OCC | -1
NC(=O)/C(=N\O)c1ccccc1 | 0
COC(=O)C1=C(C)N(C)C(=NCc2ccc(C(F)(F)F)cc2)NC1c1ccc(C(F)(F)F)cc1 (stereo not given) | 7
Cc1ccc(-c2cc(NC(=O)Cc3c[nH]c4ccccc34)ccc2N(C)c2cccnc2)cc1 | -1
CC(=O)NC1CCCCN(C(C)C)C1=O (stereo not given) | 0
Cc1ccc(-n2c(SC/C=C/c3ccccc3)nnc2-c2ccco2)cc1 | 0
Cc1ccc(-n2c(SCC(=O)c3ccc(O)c(O)c3)nnc2-c2ccccc2)cc1 | -4
CN(C)CCNC(=O)/C=C/c1cn(-c2ccccc2)nc1-c1cc2ccccc2oc1=O | 12* | TbREL1 conf=4
CC(C)NC(=O)CCn1nnc(-c2cccs2)n1 | 0
COc1ccccc1NS(=O)(=O)c1cccc(C(=O)NCc2ccccn2)c1 | 2
CCOC(=O)[C@]12CCCC=C1N(Cc1ccc(OC)cc1)C(=O)[C@@H]2CC(=O)NCCCCc1ccccc1 | 1
CC(C)c1ccc(NC(=O)O[C@@H]2CC[C@@]34CCCN3C(=O)CCC[C@H]4C2)cc1 | 1
Nc1nnc(SCCN2C(=O)c3ccccc3C2=O)s1 | 11* | TbREL1 conf=3
SMILES | TbREL1 inh | others
O=C(NC1CCCCC1)C1CCCN(S(=O)(=O)c2cccc3cccnc23)C1 (stereo not given) | 13* | TbREL1 conf=6
COc1ccc(C(=O)N2CCC[C@H]2C(=O)N2CCC[C@@H]2C(=O)NCc2ccccc2)cc1F | 0
CCOc1ccc(C(=O)N2CCn3c2nc2ccccc23)cc1 | 0
COC(=O)[C@@]12CCCCC3=C1N(CCC3)C(=O)[C@H]2CC(=O)NCC1CCCCC1 | -3
NC(=O)c1ccc(NC(=O)COc2ccc(-n3cnnn3)cc2)cc1 | 1
COc1ccc(C2C(C(=O)NCc3ccccn3)c3cc(OC)c(OC)cc3C(=O)N2C)cc1 (stereo not given) | -1
CCCCC[C@H](C)N1C[C@@H](COCc2ccccc2)Oc2cc(N3CC[C@@H](O)C3)ccc2S1(=O)=O | 2
O=C(Nc1nc2ccccc2s1)c1ccc(Cl)s1 | 4
C[C@@H]1O[C@H](CCc2cccc(Cl)c2)CC2=C1C(=O)OC(C)(C)O2 | -2
O=C(O)c1ccccc1-c1ccccc1C(=O)Nc1cccc(Br)c1 | 11*
CCN(CC)c1ccc(-c2nn3c(-c4ccc(C(C)(C)C)cc4)nnc3s2)cc1 | -1
Oc1ccc(Cc2ccccc2)c2cccnc12 | -3
CC(C)(N[C@@H](Cc1ccccc1)C(=O)NCC(c1ccccc1)c1ccccc1)C(=O)NC1CCCCC1 | 5
O=S(=O)(c1cccs1)N1CCN(c2ccc(F)cc2)CC1 | 0
Cc1ccc(-n2c(-c3ccccc3)n[nH]c2=S)cc1 | -5
O=C(CSc1nnc(-c2cccs2)n1Cc1ccco1)Nc1ccc(Oc2ccccc2)cc1 | 5
c1csc(-c2nnc(SCc3cccc4ccccc34)o2)c1 | 5
COCCSc1nnc(-c2cccnc2)n1Cc1ccccc1 | -2
O=C(c1ccccc1)c1ccc(N2CCOCC2)cc1 | 1
C=CCn1c(CCNC(=O)c2ccccc2F)nnc1SCC(=O)Nc1ccccc1F | 1
Cc1ccc(-n2c(SC/C=C/c3ccccc3)nnc2-c2cccs2)cc1 | 0
CC(=O)Nc1ccc(NC(=O)c2cccc3ccccc23)cc1 | 3
Cc1ccc(-c2nnc(SCc3ccc([N+](=O)[O-])cc3)n2-c2ccccc2)cc1 | -2
CCC(NC(=O)Cn1c(-c2ccccc2)cc(C(C)=O)c1C)c1ccccc1 (stereo not given) | -2
CSc1ccccc1NC(=O)c1cccs1 | 5
SMILES | TbREL1 inh | others
O=C(O)c1ccc(N2C(=O)CSC2=S)cc1 | 3
COC(=O)[C@]12C[C@H](CC(=O)NCc3ccc(OC)c(OC)c3)C(=O)N(Cc3ccccc3)C1=C[C@H](COCc1ccccc1)O[C@@H]2C | 4
COC(=O)[C@]12C[C@H](CC(=O)NCc3cccc4ccccc34)C(=O)N(Cc3ccco3)C1=C[C@H](COCc1ccccc1)O[C@@H]2C | -4
Cc1cc(NC(=O)C23CC4CC(CC(C4)C2)C3)n[nH]1 | 12* | TbREL1 conf=5
C/C(CC(=O)Nc1ccccn1)=N\NC(=O)c1ccc2ccccc2c1 | 0
NS(=O)(=O)c1ccc(NC(=O)/C=C/c2ccco2)cc1 | 2
C=CCn1c(CNC(=O)c2ccccc2F)nnc1SCC(=O)NC(C)c1ccccc1 (stereo not given) | 12* | TbREL1 conf=5
O=C1C[C@@H](O)[C@H](O)c2cccc(O)c21 | 7
COc1cc(Nc2cc(C)n(-c3cc(OC)cc(OC)c3)c(=O)c2)cc(OC)c1 | -4
COc1cc(NC(=O)C2CCCN(S(=O)(=O)c3cc(OC)ccc3OC)C2)cc(OC)c1 (stereo not given) | -4
O=C(O)c1ccccc1-c1ccccc1C(=O)NNc1ccccc1 | 1
CSCCC(NC(=O)COc1ccccc1)C(=O)N1CCN(c2ccccc2O)CC1 (stereo not given) | 42* | TbREL1 conf=3
Cc1cc(C)n(CCC(=O)N/N=C/c2ccc(Cl)c([N+](=O)[O-])c2)n1 | -3
O=C(N[C@@H](Cc1cccnc1)C(=O)N1CCC[C@H]1C(=O)NC1CCCC1)C1CCCC1 | 5
COc1ccccc1N1CCN(S(=O)(=O)c2ccc3c(c2)n(C)c(=O)c(=O)n3C)CC1 | 0
C/C=C(/C)C(=O)Nc1cccc(C2=NOC3(C2)C[C@H](C(N)=O)N(C(=O)c2ccccc2)C3)c1 (stereo not given in full) | -2
COC(=O)C1=C(C)N(Cc2ccc(C(F)(F)F)cc2)C(=NCc2ccc3c(c2)OCO3)NC1c1ccccc1C(F)(F)F (stereo not given) | 17* | TbREL1 conf=22*
COC(=O)[C@]12C[C@H](CC(=O)NCc3ccccc3)C(=O)N(Cc3cccc4ccccc34)C1=C[C@H](C(C)C)O[C@@H]2C1CC1 | -1
Oc1ccc(-c2nn[nH]n2)c2cccnc12 | 16* | TbREL1 conf=0
COc1cc2c(cc1OC)-c1cc(NCc3ccccn3)nc(=O)n1CC2 | 21* | TbREL1 conf=23*
Cc1[nH]c2ccccc2c1CC(=O)Nc1ccc(N(C)c2cccnc2)c(-c2ccc(F)c(F)c2)c1 | -3
OCc1ccnc2c(O)cccc12 | 0
O=C(CN1C(=O)c2ccccc2C1=O)Nc1cccc2cccnc12 | -4
O=C(NCCc1nc2ccccc2n1CCOc1cc(F)ccc1F)C1CCCCC1 | 2
